40 sequences from the OligoGym collection can be followed below.
Note: reference of the scale not given here.

In the first assay the target is TRPM3. Nature of the assay: pooled miR-30 sensor sort-seq; sequence = guide strand. The settings on record: shRNA.
The sequence AATGTCGTCAACCATGTCGTTC registered a sensor-assay potency score (higher = more potent) of -1.05. The same measure, in the same setting: for TTCTATACCACCTTTGTCTTTC the value was 0.0572; for TTTGTCTTTCATATTGACCGAA, -0.0309. Same read-out and setting: for TTTCTCATTCTGAAGCACGGAG the value was -0.126; for TTTCTTGAGCTCATCATCGGTT, 0.21. The same measure, in the same setting: under TATTTTACCATCCTCTCGGGTC stands -0.479.

The target in another assay is TRPM6. Described as above. The following applies: shRNA.
TTGTTGTTGTTATACTTCCGGA showed a sensor-assay potency score (higher = more potent) of -0.714.

Consider TGTTCTTTTGACTTCTTCCTTG, for which the sensor-assay potency score (higher = more potent) worked out at 0.00322. On the same count and under the same terms, for TTGAGTGTTGTGAGCTTGCTGA the value was -0.408; for TTGTATTGTAGAGCTCTTCCAG, -0.0378; for TAAATGTAACAGATGATCCAGT, 0.213.

For the sequence TAGAACTCATAGACTTTCCTGG, the sensor-assay potency score (higher = more potent) came out at 0.494. Same read-out and setting: for TAATTCTTCAACTCTTCTGAGG the value was -0.79; for TAAGTGAGCAATAGGCTCGTGC, -0.42; for TATGTTATCACAGAGTTCCTGG, 0.658. The sequence TAAAACTATGACTCCTAGCGAA gave a sensor-assay potency score (higher = more potent) of -0.766. On the same count and under the same terms, for TATAGATCAATTTTTGAGCAGC the value was -0.262; for TTGAGTAATTCTTCAACTCTTC, -0.179.

Another assay deals with TRPV1. Described as above. The settings on record: shRNA.
TAGTAGAGCATGTTGGTCCAGC registered a sensor-assay potency score (higher = more potent) of -0.185.

ATGCTCGTCACAAACTTCGTGT: the sensor-assay potency score (higher = more potent) is -0.192.

TTAAGGAAGCTCTTCTCCGTGT came in with a sensor-assay potency score (higher = more potent) of -0.306. On the same count and under the same terms, under TTGAGCAGGAGGATGTAGGTGA stands 1.19; under TCGCAGATAAACTTCCTCGGGC, 0.131; under TTGAAGTAGAAGATGCGCTTGA, 0.616. With TAGTAGCTGTCCGTGTAGCTGG, the sensor-assay potency score (higher = more potent) is -0.744. The same measure, in the same setting: under TTGTCTGTGAGGTGCTTCTTGC stands -0.584. Still for that read-out and setting: under TAACTCGGAAATAGTCTCCAGT stands 0.133; under TTGGTGTTCCAGGTGGTCCAGT, -0.829. On to TAGCTGTCCGTGTAGCTGGCGT, for which the sensor-assay potency score (higher = more potent) is -0.712. On to ATGTAGACAAACATGAAACGGC, for which the sensor-assay potency score (higher = more potent) was -0.484.

In a further assay the target is TSC1. Described as above. The following applies: shRNA.
TGAACTTGCACTCAGACCCTGG yielded a sensor-assay potency score (higher = more potent) of -0.099. Turning to TTCCAGGTAATAATCCACCAAG, the sensor-assay potency score (higher = more potent) was -1.16. Still for that read-out and setting: under TAGATATTGCAGCTTCTTCTTT stands -0.827.

With TATCTTTTTCAATACTATCTTC, the sensor-assay potency score (higher = more potent) was -0.463. TAGCATGGTTATCAACACCAAG yielded a sensor-assay potency score (higher = more potent) of -0.952.

TAGATATTTCTTCTGTTCCAAA yielded a sensor-assay potency score (higher = more potent) of -1.26. Regarding TTCTCTTGTAACTTCAACTGAT, the sensor-assay potency score (higher = more potent) turned out to be 0.432. The same measure, in the same setting: under TATTTAACAACATCAGCCGAGA stands -0.654.

For ATATTTAACAACATCAGCCGAG, the sensor-assay potency score (higher = more potent) amounted to 0.191.

Sequence TAGCTGTCCAACACTGTCCGGG had a sensor-assay potency score (higher = more potent) of -0.0259.
